Source: PubChem BioAssay (EPA / NIEHS)
Results filed as inconclusive are left out. Activity calls are given as the source filed them. Rule for the calls: active = hit-call score of the fitted dose curve at least 0.9, where 1 is the maximum; inconclusive = response in the unintended direction; inactive = score below 0.9.

How the values were obtained:
CDK2 (gene 1017) = CDK2 (gene 1017) (UniProt P24941); experiment: NVS_ENZ_hCDK2: NovaScreen (NVS) Enzymatic Assay for human Cyclin-Cependent Kinase 2 (CDK2) (AID 2283144)
In short: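 Compounds screened in duplicate at 25 uM, then in singleton concentration-response to a maximum of 50 uM, against recombinant CDK2; kinase activity read 1 hr after dosing by fluorescence with mobility-shift separation of substrate and product.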

[1] = biological target: human FYN Proto-Oncogene, Src family Tyrosine Kinase (Fyn), FYN (gene 2534) (UniProt P06241); experiment: NVS_ENZ_hFyn: NovaScreen (NVS) Enzymatic Assay for human FYN Proto-Oncogene, Src family Tyrosine Kinase (Fyn) (AID 2283161)
In short: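 Cell-free kinase activity read by fluorescence after mobility-shift separation of substrate and product, 1 h post-dose. Initial single concentration 25 uM in duplicate, then concentration-response follow-up; DMSO baseline.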

[2] = biological target: human c-Jun N-terminal Kinases (JNK2), MAPK9 (gene 5601) (UniProt P45984); experiment: NVS_ENZ_hJNK2: NovaScreen (NVS) Enzymatic Assay for human c-Jun N-terminal Kinases (JNK2) (AID 2283171)
In short: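 Chemicals first tested in duplicate at 25 uM, then in singleton concentration series up to 50 uM, against extracted JNK2 enzyme. Activity loss read by fluorescence with mobility-shift separation 1 h post-dose; DMSO baseline.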

[3] = biological target: human Colony Stimulating Factor 1 Receptor (CSF1R), CSF1R (gene 1436) (UniProt P07333); experiment: NVS_ENZ_hCSF1R: NovaScreen (NVS) Enzymatic Assay for human Colony Stimulating Factor 1 Receptor (CSF1R) (AID 2283150)
In short: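 Compounds screened in duplicate at 25 uM, then concentration-response (top 50 uM) for those passing threshold such as 30% inhibition; recombinant CSF1R activity measured 1 h post-dosing via fluorescent substrate/product mobility-shift separation, loss of signal versus DMSO.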

[4] = biological target: human MAP Kinase-Activated Protein Kinase 2 (MAPKAPK2), MAPKAPK2 (gene 9261) (UniProt P49137); experiment: NVS_ENZ_hMAPKAPK2: NovaScreen (NVS) Enzymatic Assay for human MAP Kinase-Activated Protein Kinase 2 (MAPKAPK2) (AID 2283178)
In short: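 Chemicals screened in duplicate at 25 uM, then to 50 uM top concentration in concentration-response, against recombinant human MAPKAPK2; substrate conversion read 1 hr post-dosing by fluorescence after electrophoretic mobility-shift separation, loss-of-signal relative to DMSO.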

[5] = biological target: human Elastase, ELANE (gene 1991) (UniProt P08246); experiment: NVS_ENZ_hElastase: NovaScreen (NVS) Enzymatic Assay for human Elastase (AID 2283153)
In short: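 Concentration-response to 50 uM max, run singly for chemicals passing a threshold (e.g., 30% inhibition) in a duplicate 25 uM single-point screen. Neutrophil-derived human elastase, absorbance read-out of enzyme activity at 1.5 h; DMSO baseline.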

[6] = biological target: human Esterase Plasma (ES), BCHE (gene 590) (UniProt P06276); experiment: NVS_ENZ_hES: NovaScreen (NVS) Enzymatic Assay for human Esterase Plasma (ES) (AID 2283157)
In short: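 Screening ran at 25 uM in duplicate, followed by singleton concentration series reaching 50 uM for actives. Human plasma protein, colorimetric detection, 0.25 h exposure, DMSO negative control.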

[7] = biological target: human Janus Kinase 2 (Jak2), JAK2 (gene 3717) (UniProt O60674); experiment: NVS_ENZ_hJak2: NovaScreen (NVS) Enzymatic Assay for human Janus Kinase 2 (Jak2) (AID 2283169)
In short: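 Single-point duplicate screen at 25 uM, with hits run in concentration series to a 50 uM top dose. Substrate-product separation by mobility shift with fluorescence detection, 1 h post-dosing; DMSO baseline.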

[8] = biological target: human Ephrin type-A Receptor 1 (EphA1), EPHA1 (gene 2041) (UniProt P21709); experiment: NVS_ENZ_hEphA1: NovaScreen (NVS) Enzymatic Assay for human Ephrin type-A Receptor 1 (EphA1) (AID 2283158);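 note: activity is signal loss versus DMSO meaning EphA1 kinase inhibition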
In short: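 Here the EphA1 protein is recombinant and the substrate fluorescent, with electrophoretic separation before fluorescence detection at 1 hour. Signal loss against DMSO defines activity; plate controls included; follow-up concentration series reach 50 uM.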

[9] = biological target: Glycogen synthase kinase-3 beta (Homo sapiens) (UniProt P49841); experiment: NVS_ENZ_hGSK3b: NovaScreen (NVS) Enzymatic Assay for human Glycogen Synthase Kinase-3 beta (GSK3b) (AID 2283165)
In short: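 Recombinant enzyme with specific fluorescent substrate, 1 h, product separated by electrophoretic mobility shift. Primary duplicate screen at 25 uM; actives (e.g. 30% inhibition) followed in singleton concentration-response to 50 uM. Signal loss fitted versus DMSO.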

[10] = biological target: human LYN Proto-Oncogene, Src family Tyrosine Kinase (LynA), LYN (gene 4067) (UniProt P07948); experiment: NVS_ENZ_hLynA: NovaScreen (NVS) Enzymatic Assay for human LYN Proto-Oncogene, Src family Tyrosine Kinase (LynA) (AID 2283173)
In short: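 Recombinant kinase with fluorescent substrate; product separated from substrate by electrophoretic mobility shift and read 1 h after dosing. Duplicate screen at 25 uM, then concentration-response up to 50 uM; activity scored as signal loss against DMSO.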

[11] = biological target: human Dual Specificity Protein Phosphatase 3 (DUSP3), DUSP3 (gene 1845) (UniProt P51452); experiment: NVS_ENZ_hDUSP3: NovaScreen (NVS) Enzymatic Assay for human Dual Specificity Protein Phosphatase 3 (DUSP3) (AID 2283152);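 note: phosphatase activity of recombinant human DUSP3 on a fluorogenic substrate without cells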
In short: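 Cell-free fluorescence-intensity enzyme activity assay with recombinant protein and substrate; loss of signal fitted relative to DMSO baseline. Primary screen in duplicate at 25 uM, actives then run in concentration series; measured 0 h after dosing.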

[12] = biological target: Mitogen-activated protein kinase 3 (Homo sapiens) (UniProt P27361); experiment: NVS_ENZ_hMAPK3: NovaScreen (NVS) Enzymatic Assay for human Mitogen-Activated Protein Kinase 3 (MAPK 3) (AID 2283177)
In short: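 Chemicals were first tested in duplicate at 25 uM, with hits re-run as concentration series (max 50 uM). Recombinant enzyme activity, measured 1 h post-dose in a cell-free format, was read by fluorescence/mobility shift relative to DMSO.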

[13] = biological target: human Insulin Receptor (InsR), INSR (gene 3643) (UniProt P06213); experiment: NVS_ENZ_hInsR: NovaScreen (NVS) Enzymatic Assay for human Insulin Receptor (InsR) (AID 2283168)
In short: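 Cell-free enzyme assay read 1 h post-dose by fluorescence after substrate/product mobility-shift separation. Duplicate 25 uM primary screen, then singleton concentration-response up to 50 uM for compounds passing threshold; loss of signal vs DMSO.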

[14] = biological target: Histone deacetylase 3 (Homo sapiens) (UniProt O15379); experiment: NVS_ENZ_hHDAC3: NovaScreen (NVS) Enzymatic Assay for human Histone Deacetylase 3 (HDAC3) (AID 2283163)
In short: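 Cell-free enzyme format: loss of fluorescent product after mobility-shift separation, 1 h incubation, recombinant human HDAC3. Single 25 uM duplicate screen first, then concentration series to a 50 uM top for hits; DMSO as baseline.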

Chain of human FYN Proto-Oncogene, Src family Tyrosine Kinase (Fyn), FYN (gene 2534) (P06241 whole entry, looked up): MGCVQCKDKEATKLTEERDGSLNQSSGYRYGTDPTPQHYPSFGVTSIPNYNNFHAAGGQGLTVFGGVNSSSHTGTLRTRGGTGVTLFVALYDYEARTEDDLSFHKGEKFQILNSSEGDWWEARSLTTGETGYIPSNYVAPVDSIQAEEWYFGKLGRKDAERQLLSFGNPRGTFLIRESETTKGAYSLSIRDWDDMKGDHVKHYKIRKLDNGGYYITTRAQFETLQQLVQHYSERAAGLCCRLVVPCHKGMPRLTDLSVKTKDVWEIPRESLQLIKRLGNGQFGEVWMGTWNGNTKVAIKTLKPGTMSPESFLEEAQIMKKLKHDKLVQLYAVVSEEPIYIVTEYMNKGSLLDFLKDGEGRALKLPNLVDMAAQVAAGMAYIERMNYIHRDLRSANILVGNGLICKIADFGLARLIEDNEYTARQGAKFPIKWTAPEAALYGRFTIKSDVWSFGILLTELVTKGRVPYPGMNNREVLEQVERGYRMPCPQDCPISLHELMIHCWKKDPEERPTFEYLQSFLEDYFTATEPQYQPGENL
Chain of human Elastase, ELANE (gene 1991) (P08246 whole entry, looked up): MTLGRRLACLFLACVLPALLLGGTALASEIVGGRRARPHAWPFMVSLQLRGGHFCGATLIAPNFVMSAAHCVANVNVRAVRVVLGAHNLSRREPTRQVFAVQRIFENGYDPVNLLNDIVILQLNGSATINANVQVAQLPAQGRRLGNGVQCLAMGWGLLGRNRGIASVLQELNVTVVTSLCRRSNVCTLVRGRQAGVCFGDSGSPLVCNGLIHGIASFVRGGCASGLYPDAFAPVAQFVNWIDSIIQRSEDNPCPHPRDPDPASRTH
Chain of human Esterase Plasma (ES), BCHE (gene 590) (P06276 whole entry, looked up): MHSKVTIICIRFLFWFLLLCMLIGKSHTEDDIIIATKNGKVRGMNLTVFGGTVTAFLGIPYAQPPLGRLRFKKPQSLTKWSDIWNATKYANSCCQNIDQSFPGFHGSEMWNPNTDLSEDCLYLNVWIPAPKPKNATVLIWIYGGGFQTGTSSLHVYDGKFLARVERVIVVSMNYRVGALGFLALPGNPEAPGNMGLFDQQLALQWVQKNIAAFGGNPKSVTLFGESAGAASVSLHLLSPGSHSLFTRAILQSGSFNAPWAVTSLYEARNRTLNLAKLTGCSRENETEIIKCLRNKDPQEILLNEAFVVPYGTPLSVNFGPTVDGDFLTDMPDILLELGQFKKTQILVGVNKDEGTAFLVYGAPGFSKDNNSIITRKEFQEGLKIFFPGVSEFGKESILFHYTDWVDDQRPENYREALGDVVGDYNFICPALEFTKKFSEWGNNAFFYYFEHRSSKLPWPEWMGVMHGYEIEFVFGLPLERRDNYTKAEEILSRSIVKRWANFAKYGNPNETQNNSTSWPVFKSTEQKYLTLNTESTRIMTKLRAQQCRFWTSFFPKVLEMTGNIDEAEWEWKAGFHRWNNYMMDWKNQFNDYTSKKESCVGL
Chain of human Janus Kinase 2 (Jak2), JAK2 (gene 3717) (O60674 whole entry, looked up): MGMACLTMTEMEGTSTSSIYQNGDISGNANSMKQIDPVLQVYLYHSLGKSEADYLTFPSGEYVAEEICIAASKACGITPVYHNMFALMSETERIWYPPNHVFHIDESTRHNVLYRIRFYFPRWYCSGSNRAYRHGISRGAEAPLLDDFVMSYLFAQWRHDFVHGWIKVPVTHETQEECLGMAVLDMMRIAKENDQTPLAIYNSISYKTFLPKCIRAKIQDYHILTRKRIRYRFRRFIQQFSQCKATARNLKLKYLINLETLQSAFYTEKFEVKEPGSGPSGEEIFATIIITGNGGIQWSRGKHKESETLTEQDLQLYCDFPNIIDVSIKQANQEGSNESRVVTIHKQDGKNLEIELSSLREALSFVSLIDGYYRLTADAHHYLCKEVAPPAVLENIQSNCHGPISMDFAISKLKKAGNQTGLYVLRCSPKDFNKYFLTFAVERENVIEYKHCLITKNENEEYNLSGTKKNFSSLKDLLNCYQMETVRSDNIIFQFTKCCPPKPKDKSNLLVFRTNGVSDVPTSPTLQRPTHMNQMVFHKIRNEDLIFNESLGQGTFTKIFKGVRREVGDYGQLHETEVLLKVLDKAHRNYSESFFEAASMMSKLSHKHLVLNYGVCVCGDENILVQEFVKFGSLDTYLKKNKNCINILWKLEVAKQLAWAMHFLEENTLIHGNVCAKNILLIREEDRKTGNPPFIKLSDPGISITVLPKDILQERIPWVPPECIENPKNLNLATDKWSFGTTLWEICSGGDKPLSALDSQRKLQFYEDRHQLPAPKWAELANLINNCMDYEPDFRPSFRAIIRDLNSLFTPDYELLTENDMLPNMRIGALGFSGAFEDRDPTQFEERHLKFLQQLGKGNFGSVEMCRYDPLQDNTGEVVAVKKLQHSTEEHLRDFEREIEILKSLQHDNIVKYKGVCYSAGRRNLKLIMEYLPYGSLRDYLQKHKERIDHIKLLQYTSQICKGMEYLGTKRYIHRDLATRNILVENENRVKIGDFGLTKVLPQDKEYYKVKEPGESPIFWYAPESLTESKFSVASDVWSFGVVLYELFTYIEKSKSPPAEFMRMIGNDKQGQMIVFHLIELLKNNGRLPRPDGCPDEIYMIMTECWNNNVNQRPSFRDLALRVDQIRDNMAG
Chain of human MAP Kinase-Activated Protein Kinase 2 (MAPKAPK2), MAPKAPK2 (gene 9261) (P49137 whole entry, looked up): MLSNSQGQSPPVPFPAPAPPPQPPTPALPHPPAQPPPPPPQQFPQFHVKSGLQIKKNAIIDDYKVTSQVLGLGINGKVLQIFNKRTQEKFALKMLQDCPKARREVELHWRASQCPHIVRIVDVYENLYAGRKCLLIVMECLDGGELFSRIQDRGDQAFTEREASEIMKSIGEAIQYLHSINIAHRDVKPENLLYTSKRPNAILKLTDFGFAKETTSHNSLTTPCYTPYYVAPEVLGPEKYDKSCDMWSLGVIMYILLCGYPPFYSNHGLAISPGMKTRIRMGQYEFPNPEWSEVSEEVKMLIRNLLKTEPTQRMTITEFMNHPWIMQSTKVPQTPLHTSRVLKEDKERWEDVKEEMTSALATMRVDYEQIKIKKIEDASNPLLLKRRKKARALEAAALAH
Chain of Glycogen synthase kinase-3 beta (Homo sapiens) (P49841 whole entry, looked up): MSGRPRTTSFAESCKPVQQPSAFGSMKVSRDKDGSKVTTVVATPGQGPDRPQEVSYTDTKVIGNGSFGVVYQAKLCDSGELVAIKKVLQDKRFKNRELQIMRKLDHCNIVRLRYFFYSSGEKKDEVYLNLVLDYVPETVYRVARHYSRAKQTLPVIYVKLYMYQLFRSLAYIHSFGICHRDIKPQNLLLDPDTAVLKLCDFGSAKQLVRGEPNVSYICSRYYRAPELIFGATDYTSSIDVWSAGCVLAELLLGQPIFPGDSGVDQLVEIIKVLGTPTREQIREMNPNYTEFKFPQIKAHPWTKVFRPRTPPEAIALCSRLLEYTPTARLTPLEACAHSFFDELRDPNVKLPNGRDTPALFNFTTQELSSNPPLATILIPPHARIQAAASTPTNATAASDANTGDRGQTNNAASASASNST
Chain of human Ephrin type-A Receptor 1 (EphA1), EPHA1 (gene 2041) (P21709 whole entry, looked up): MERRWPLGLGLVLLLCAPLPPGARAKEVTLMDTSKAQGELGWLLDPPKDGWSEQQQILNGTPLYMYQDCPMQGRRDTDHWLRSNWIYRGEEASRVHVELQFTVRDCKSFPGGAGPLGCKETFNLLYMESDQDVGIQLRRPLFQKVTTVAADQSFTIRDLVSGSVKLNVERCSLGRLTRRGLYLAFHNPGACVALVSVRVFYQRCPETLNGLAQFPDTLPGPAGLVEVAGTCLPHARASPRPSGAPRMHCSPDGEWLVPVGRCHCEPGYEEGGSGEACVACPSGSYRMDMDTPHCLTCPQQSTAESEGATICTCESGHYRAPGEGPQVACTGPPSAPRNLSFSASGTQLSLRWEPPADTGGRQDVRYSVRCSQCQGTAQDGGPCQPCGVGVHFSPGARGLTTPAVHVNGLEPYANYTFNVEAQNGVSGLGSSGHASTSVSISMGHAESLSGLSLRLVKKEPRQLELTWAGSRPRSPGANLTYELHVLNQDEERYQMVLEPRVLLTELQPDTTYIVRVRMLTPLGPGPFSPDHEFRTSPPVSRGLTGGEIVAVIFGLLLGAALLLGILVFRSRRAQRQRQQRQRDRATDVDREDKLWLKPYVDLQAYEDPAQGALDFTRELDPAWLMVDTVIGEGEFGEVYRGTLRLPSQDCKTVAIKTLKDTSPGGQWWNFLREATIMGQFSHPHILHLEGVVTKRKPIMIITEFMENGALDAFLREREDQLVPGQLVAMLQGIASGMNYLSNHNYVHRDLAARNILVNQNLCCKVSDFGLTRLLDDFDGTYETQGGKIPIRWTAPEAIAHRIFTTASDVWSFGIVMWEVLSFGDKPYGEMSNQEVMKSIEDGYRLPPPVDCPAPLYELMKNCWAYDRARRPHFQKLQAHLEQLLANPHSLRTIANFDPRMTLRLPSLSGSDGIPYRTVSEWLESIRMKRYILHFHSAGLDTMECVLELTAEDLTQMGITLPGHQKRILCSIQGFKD
Chain of human Dual Specificity Protein Phosphatase 3 (DUSP3), DUSP3 (gene 1845) (P51452 whole entry, looked up): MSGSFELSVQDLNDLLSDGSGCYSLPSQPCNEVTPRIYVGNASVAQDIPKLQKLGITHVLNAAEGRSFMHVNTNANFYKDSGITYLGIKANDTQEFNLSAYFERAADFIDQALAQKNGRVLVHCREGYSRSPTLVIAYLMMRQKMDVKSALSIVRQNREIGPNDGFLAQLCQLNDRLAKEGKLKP
Chain of Mitogen-activated protein kinase 3 (Homo sapiens) (P27361 whole entry, looked up): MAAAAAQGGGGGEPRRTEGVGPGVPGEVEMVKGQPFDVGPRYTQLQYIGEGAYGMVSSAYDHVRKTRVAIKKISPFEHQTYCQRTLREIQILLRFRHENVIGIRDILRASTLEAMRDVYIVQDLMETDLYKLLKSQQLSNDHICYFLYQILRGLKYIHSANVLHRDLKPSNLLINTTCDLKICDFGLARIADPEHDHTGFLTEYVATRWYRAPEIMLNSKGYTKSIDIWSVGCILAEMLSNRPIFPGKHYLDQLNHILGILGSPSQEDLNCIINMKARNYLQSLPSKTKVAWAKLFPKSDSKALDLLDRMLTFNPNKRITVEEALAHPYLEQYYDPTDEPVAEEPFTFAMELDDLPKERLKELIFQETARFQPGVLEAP

CCCC(CCC)C(=O)O
outcome (CDK2 (gene 1017)): inactive
outcome [1]: inactive
outcome [2]: inactive

O=c1[nH]cnc2c1ncn2[C@H]1CC[C@@H](CO)O1
AC50 (CDK2 (gene 1017)): 25 µM (active)

Cc1ncc([C@@H](CCCCCCc2ccc3c(n2)NCCC3)CC(=O)O)cn1
outcome [3]: inactive
outcome [4]: inactive

CC(C)CCCCCCOC(=O)C1CCCCC1C(=O)OCCCCCCC(C)C (stereo not drawn)
outcome [5]: inactive

CCCCCCCCCCCCCCCCOS(=O)(=O)O
AC50 [5]: 4.2 µM (active)

CCCCCCCC/C=C\CCCCCCCC(=O)OC[C@@H](O)[C@H]1OC[C@H](O)[C@H]1O
outcome [1]: inactive

CCCCC(CC)C(=O)OCCOCCOCCOC(=O)C(CC)CCCC (stereo not drawn)
outcome [4]: inactive

COc1cc(C(C)C)c2c(c1)S(=O)(=O)N(COc1cc(=O)n3cccc(OCCN4CCCCC4)c3n1)C2=O
AC50 [5]: 0.0341 µM (active)

CCc1ccc(O)c(C(C)(C)C)c1
outcome [6]: inactive
outcome [7]: inactive

c1ccc2c(c1)-c1cccc3c1c-2cc1ccccc13
outcome [5]: inactive
outcome [4]: inactive

O=C(NO)C1(NS(=O)(=O)c2ccc(Oc3ccc(F)cc3)cc2)CCOCC1
outcome [8]: inactive
outcome [1]: inactive
outcome [9]: inactive
outcome [7]: inactive
outcome [10]: inactive
outcome [4]: inactive

CCCCCCCC1CCC(=O)O1 (stereo not drawn)
outcome [9]: inactive

CCN(CC)C(=S)SSC(=S)N(CC)CC
outcome [11]: inactive
outcome [6]: inactive

OCC(CO)(CO)CO
outcome [8]: inactive

O=C(O)c1ccc2c(c1)nc(C(=O)NC1CCN(C3CC3)CC1)n2Cc1cc(-c2ccc(Cl)s2)on1
outcome [9]: inactive
outcome [7]: inactive
outcome [12]: inactive

OC(Cn1cncn1)(Cn1cncn1)c1ccc(F)cc1F
outcome [7]: inactive

OCCNCCO
outcome [9]: inactive

OC(CCl)CCl
outcome [4]: inactive

OC[C@H]1O[C@@H]2O[C@H]3[C@H](O)[C@@H](O)[C@@H](O[C@H]4[C@H](O)[C@@H](O)[C@@H](O[C@H]5[C@H](O)[C@@H](O)[C@@H](O[C@H]6[C@H](O)[C@@H](O)[C@@H](O[C@H]7[C@H](O)[C@@H](O)[C@@H](O[C@H]1[C@H](O)[C@H]2O)O[C@@H]7CO)O[C@@H]6CO)O[C@@H]5CO)O[C@@H]4CO)O[C@@H]3CO
outcome [9]: inactive

CCCCOC(=O)c1ccccc1
outcome [6]: inactive

CCCOc1ccc(S(=O)(=O)N2CCN(CC)CC2)cc1-c1nc2c(CC)n(Cc3ccccn3)nc2c(=O)[nH]1
outcome [13]: inactive

CCCCCCOC(=O)CC(CC(=O)OCCCCCC)(OC(=O)CCC)C(=O)OCCCCCC
outcome [11]: inactive
outcome [5]: inactive

NNC(=O)c1ccncc1
outcome [4]: inactive

CCn1nc(C)c2c1C(=O)NCC(c1ccc(O)cc1)=N2
outcome [5]: inactive
outcome [6]: inactive

NC(=O)NN=Cc1ccc([N+](=O)[O-])o1
AC50 [14]: 1.26 µM (active)
outcome [9]: inactive

c1ccc(C(O[C@@H]2CCCN(CCc3ccc4c(c3)OCO4)C2)c2ccccc2)cc1
AC50 [6]: 7.95 µM (active)
outcome [9]: inactive

Cn1c(=O)c2[nH]cnc2n(C)c1=O
outcome [4]: inactive

C[C@]12C=CC(=O)C=C1CC[C@H]1[C@@H]3C[C@@H](O)[C@](O)(C(=O)CO)[C@@]3(C)C[C@H](O)[C@@]12F
outcome [9]: inactive

c1ccc2cc3ccccc3cc2c1
outcome [4]: inactive

OCc1ccccc1
outcome [9]: inactive

c1ccc2ncccc2c1
outcome [4]: inactive
